For 8 compounds, growth results are on record in PubChem BioAssay (NCI).

Some test systems named below: SR leukemia; RPMI-8226 leukemia; OVCAR-8 ovarian; OVCAR-5 ovarian; OVCAR-4 ovarian; SK-OV-3 ovarian; OVCAR-3 ovarian; HS 578T breast; NCI/ADR-RES ovarian; T-47D breast; BT-549 breast; SW-620 colon; MCF7 breast; HCT-116 colon; HCC-2998 colon; KM12 colon; IGROV1 ovarian; MDA-MB-435 melanoma.
What all share (experiment): NCI-60 one-dose screen, 48 h (100 = growth as untreated, 0 = no growth, -100 = all killed)
What all share (details): 10 µM unless noted

About 83,000 compounds went through this panel and 20% of them were active in at least one assay; those are over-represented in the sample as a whole.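 In brief: 96-well plates, 48 h treatment, single concentration, percent growth endpoint.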 Unmarked numbers belong to inactive results. The source made the active and inactive calls. How the source made its calls: active means growth percent below 10; inactive means the rest.

Consider `C[N+](C)(CCCCCC[N+](C)(C)C1c2ccccc2-c2ccccc21)C1c2ccccc2-c2ccccc21`, for which the growth in the assay with SR leukemia is 98.3%; with RPMI-8226 leukemia, 101%; in the assay on OVCAR-8 ovarian, 104%; in the assay with OVCAR-5 ovarian it was 108%; in the assay with OVCAR-4 ovarian, 111%; in the assay with SK-OV-3 ovarian, 111%. Also, the growth is 104% with OVCAR-3 ovarian; 98.2% with HS 578T breast; 115% in the assay with NCI/ADR-RES ovarian; 108% with T-47D breast; 117% in the assay on BT-549 breast; 106% in the assay on SW-620 colon. In addition, the growth in the assay on MCF7 breast is 103%; with HCT-116 colon, 101%; in the assay on HCC-2998 colon, 110%; in the assay with KM12 colon it was 111%.

With `Cn1cc(-c2csc(-c3cn(CCN)c4ccc(Br)cc34)n2)c2cccnc21`, the growth is 9.41% (active) in the assay on SR leukemia; 59.5% in the assay on RPMI-8226 leukemia; 76.5% with OVCAR-8 ovarian; 76.5% in the assay on OVCAR-5 ovarian; 54.3% with OVCAR-4 ovarian; 38.8% with IGROV1 ovarian. The growth in the assay on OVCAR-3 ovarian is 72.5%; in the assay on HS 578T breast it was 74.5%; with NCI/ADR-RES ovarian it was 86.4%; in the assay with T-47D breast it was 45.5%; in the assay on BT-549 breast it was 93.2%; with MDA-MB-435 melanoma it was 91.1%. For the same compound, the growth was 21.1% with SW-620 colon; 20.9% in the assay with MCF7 breast; 58.7% in the assay with HCT-116 colon; 97.9% in the assay on HCC-2998 colon; 71.8% in the assay with KM12 colon.

On to `O=C1CN(c2ccccc2)C(=O)C1C(=O)Nc1ccc(Cl)c(Cl)c1` (centres undefined), for which the growth in the assay on SR leukemia was 1.54% [100 µM] (active); in the assay on RPMI-8226 leukemia it was 34.9% [100 µM]; in the assay on OVCAR-8 ovarian it was -9.87% [100 µM] (active); in the assay on OVCAR-5 ovarian, 36.3% [100 µM]; with OVCAR-4 ovarian, 0.243% [100 µM] (active); in the assay with IGROV1 ovarian, 20.9% [100 µM]. Besides, the growth in the assay on OVCAR-3 ovarian was 39.3% [100 µM]; in the assay on HS 578T breast it was 32.8% [100 µM]; in the assay with NCI/ADR-RES ovarian, 21.6% [100 µM]; with T-47D breast, 12.7% [100 µM]; with BT-549 breast, 23.4% [100 µM]; with MDA-MB-435 melanoma, 7.79% [100 µM] (active). Further, the growth with SW-620 colon is 20.1% [100 µM]; in the assay with MCF7 breast, 15.7% [100 µM]; in the assay on HCT-116 colon it was -19.4% [100 µM] (active); in the assay with HCC-2998 colon, 2.18% [100 µM] (active); in the assay on KM12 colon it was 17.2% [100 µM].

Take `CCCNc1nc(N(C)O)nc(N(C)O)n1`: the growth was 32.1% with SR leukemia; 38.1% with RPMI-8226 leukemia; 26.5% with OVCAR-8 ovarian; 64% in the assay on OVCAR-5 ovarian; 19.2% with OVCAR-4 ovarian; 36.9% in the assay on IGROV1 ovarian. Moreover, the growth with OVCAR-3 ovarian is -10.6% (active); in the assay with HS 578T breast, 71%; in the assay on NCI/ADR-RES ovarian, 16.9%; in the assay on T-47D breast, 28.2%; with BT-549 breast it was 68.5%; with MDA-MB-435 melanoma, 51.2%. Moreover, the growth in the assay on SW-620 colon is 38.1%; in the assay with MCF7 breast, 15.6%; in the assay on HCT-116 colon it was 5.06% (active); in the assay on HCC-2998 colon, 24.5%; in the assay with KM12 colon, 41.5%.

For the compound `Cc1c(C)c2c(c(C)c1NC(=O)CCCCCCC(=O)O)CCC(C)(CCCC(C)CCCC(C)CCCC(C)C)O2` (centres undefined), the growth in the assay on SR leukemia was 6.23% (active); with RPMI-8226 leukemia, 69%; with OVCAR-8 ovarian, 69.1%; in the assay on OVCAR-5 ovarian, 121%; with OVCAR-4 ovarian it was 58.5%; in the assay with IGROV1 ovarian it was 89.8%. In addition, the growth with OVCAR-3 ovarian was 65.5%; in the assay on HS 578T breast, 101%; in the assay with NCI/ADR-RES ovarian, 77.3%; in the assay with T-47D breast, 89.7%; in the assay with BT-549 breast it was 60.3%; in the assay with MDA-MB-435 melanoma, 95%. Moreover, the growth was 80.4% in the assay with SW-620 colon; 43.5% in the assay on MCF7 breast; 22.7% in the assay with HCT-116 colon; 98.2% with HCC-2998 colon; 30.7% with KM12 colon.

Take `CC/C=C\C[C@H]1CC=C2C(=O)C=C[C@@H]2CC=CCCCC(=O)O[C@@H](CCCCC)CC=C2C(=O)C=C[C@@H]2CC=CCCCC(=O)O[C@@H](CCCCC)CC=C2C(=O)C=C[C@@H]2CC=CCCCC(=O)O[C@@H](CCCCC)CC=C2C(=O)C=C[C@@H]2CC=CCCCC(=O)O1`: the growth in the assay on SR leukemia is 2.79% [7.9 µM] (active); with RPMI-8226 leukemia, 0.23% [7.9 µM] (active); in the assay on OVCAR-8 ovarian, -21.9% [7.9 µM] (active); in the assay with OVCAR-5 ovarian it was 75.1% [7.9 µM]; in the assay on OVCAR-4 ovarian, 21.6% [7.9 µM]; in the assay on SK-OV-3 ovarian, 73.4% [7.9 µM]. For the same compound, the growth in the assay on OVCAR-3 ovarian was -14% [7.9 µM] (active); with HS 578T breast it was 41.9% [7.9 µM]; in the assay on T-47D breast it was 29.5% [7.9 µM]; with BT-549 breast, -17.3% [7.9 µM] (active); with MDA-MB-435 melanoma, -23.1% [7.9 µM] (active); with SW-620 colon it was 9.77% [7.9 µM] (active). Moreover, the growth in the assay with MCF7 breast was 20.4% [7.9 µM]; in the assay with HCT-116 colon it was -53.6% [7.9 µM] (active); in the assay with HCC-2998 colon, 88.6% [7.9 µM]; with KM12 colon it was 21.1% [7.9 µM].

For the compound `Cn1nc(-c2ccccc2)c2c(-c3ccccc3)onc2c1=O`, the growth is 26.4% in the assay with SR leukemia; 24.9% in the assay with RPMI-8226 leukemia; 51.9% with OVCAR-8 ovarian; 66.5% in the assay on OVCAR-5 ovarian; 72.1% in the assay on OVCAR-4 ovarian; 51.3% in the assay with IGROV1 ovarian. The growth is 12.2% with OVCAR-3 ovarian; 15.8% in the assay with HS 578T breast; 45.8% in the assay with NCI/ADR-RES ovarian; 26.8% in the assay with T-47D breast; 47.4% in the assay on BT-549 breast; -1.78% (active) in the assay on MDA-MB-435 melanoma. Moreover, the growth was 28.9% with SW-620 colon; 23.6% in the assay with MCF7 breast; 42.5% in the assay with HCT-116 colon; 74.5% in the assay on HCC-2998 colon; 33.7% with KM12 colon.

`O=C1c2cc3c(cc2-c2c1c1ccc(F)cc1c(=O)n2CCCN1CCOCC1)OCO3`: the growth in the assay with SR leukemia is 4.41% (active); in the assay with RPMI-8226 leukemia, 46.1%; in the assay on OVCAR-8 ovarian, 47%; in the assay on OVCAR-5 ovarian it was 78.9%; in the assay on OVCAR-4 ovarian, 78.5%; in the assay on IGROV1 ovarian it was 77.5%. Besides, the growth in the assay with OVCAR-3 ovarian was 85.7%; in the assay on HS 578T breast it was 100%; in the assay on NCI/ADR-RES ovarian, 36.6%; in the assay with T-47D breast, 28.4%; with BT-549 breast it was 47.5%; in the assay with MDA-MB-435 melanoma, 65.6%. The growth in the assay with SW-620 colon was 48.8%; with MCF7 breast, 13.5%; with HCT-116 colon, 45.2%; in the assay with HCC-2998 colon, 77.8%; in the assay with KM12 colon, 69.8%.
